p47phox inh: p47phox (human) inhibition; P14598; p47phox/p22phox peptide binding, fluorescence polarization, 2 h; inhibition, % at 24.7 µM; 0.53% of 220,000 active; AID 1274;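 active = inhibition above about 30%, limit read from the data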;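 also: 0% = p47phox with labelled peptide and 100% = labelled peptide alone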
NR1D1 modulator: modulators of human Rev-erb alpha DNA binding. Rev-erbα–FITC-DNA binding, fluorescence polarization, 90 min. activity, % at 10 µM. 0.79% of 370,000 active;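 active = activity above about 14%, limit read from the data; passing the limit was not always enough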;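 also: 0% = DMSO wells with 35 nM protein and 100% = DMSO wells with 750 nM protein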
Target sequence (P20393 whole entry, looked up): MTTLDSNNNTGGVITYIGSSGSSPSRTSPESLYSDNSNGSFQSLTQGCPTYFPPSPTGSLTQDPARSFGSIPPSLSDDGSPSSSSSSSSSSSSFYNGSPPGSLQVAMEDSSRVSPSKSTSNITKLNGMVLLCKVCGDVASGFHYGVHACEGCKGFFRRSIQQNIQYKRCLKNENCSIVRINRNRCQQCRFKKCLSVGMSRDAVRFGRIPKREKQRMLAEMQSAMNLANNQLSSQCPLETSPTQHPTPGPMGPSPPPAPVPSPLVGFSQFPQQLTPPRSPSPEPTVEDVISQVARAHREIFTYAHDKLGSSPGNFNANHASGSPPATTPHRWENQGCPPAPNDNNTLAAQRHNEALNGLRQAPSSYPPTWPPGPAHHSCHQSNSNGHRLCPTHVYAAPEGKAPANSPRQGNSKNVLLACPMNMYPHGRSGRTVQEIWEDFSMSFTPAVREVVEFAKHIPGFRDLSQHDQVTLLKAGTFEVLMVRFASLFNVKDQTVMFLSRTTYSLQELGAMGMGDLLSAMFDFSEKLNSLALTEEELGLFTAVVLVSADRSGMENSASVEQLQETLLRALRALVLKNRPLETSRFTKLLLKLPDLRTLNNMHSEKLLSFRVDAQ
aDG glyco up: alpha-DG glycosylation activation; Pro5-aDG cells, alpha-DG glycosylation AlphaScreen (IIH6); 0% Pro5, 100% B10-LARGE cell signal; activation, % at 10 µM; 0.22% of 360,000 active;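 active = activation of at least 8% versus controls, or a plate z-score of at least 8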;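 also: Pro5 are CHO cells carrying HIG-tagged alpha-DG that lacks glycosylation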
EBNA-1 inh: blocks EBNA-1 binding to DNA; EBNA-1 DNA binding, fluorescence polarization; AID 1950; inhibition, % at 14.8 µM; 0.34% of 300,000 active; in the data active = inhibition above about 28%
PG9 Ab binder: small molecules binding HIV-1 gp120 antibody PG9. TR-FRET gp120-PG9 antibody binding. inhibition, % at 6.7 µM. 0.43% of 360,000 active. AID 624416; in the data active = inhibition above about 8.5%
ZTA DNA inh: counter-screen for EBNA-1 inhibitors: inhibitors of Epstein-Barr virus ZTA. AID 2234. 0.15% of 320,000 active. ZTA-DNA binding, fluorescence polarization. P03206. inhibition, % at 11 µM; in the data active = inhibition above about 33%
Numbers without * were called inactive; . = no result shown. Rows were chosen to be rich in hits. Some 1.9% of all compounds tested hit in one or more screens of this group.

SMILES	p47phox inh	NR1D1 modulator	aDG glyco up	EBNA-1 inh	PG9 Ab binder	ZTA DNA inh
CCOC(=O)[C@@]12CN(C(=O)OC(C)(C)C)CC=C1N(Cc1ccc(OC)cc1)C(=O)[C@H]2CC(=O)N1CCCCC1	.	1	.	.	.	.
CN(C)CC(C)(C)CN=Cc1c(O)[nH]c2ccccc12	88*	-6	0	-1	0	-10
Cc1ccc(-c2cc(-c3nnc(SCC(=O)N4CCOCC4)n3N)[nH]n2)cc1	.	-9	.	.	.	.
Cc1ccccc1Nc1nc(N)nc(CSc2nnc(C)n2C)n1	2	0	0	-3	-2	-19
O=C1CCCC(O)=C1C=Nc1cccc(C(F)(F)F)c1	5	-2	0	-3	2	1
Cc1ccc(NC(=S)Nc2ccc3nc(-c4ccccn4)c(-c4ccccn4)nc3c2)cc1C	112*	.	0	-3	.	6
Oc1ccc(Nc2nc(-c3ccccc3)nc3ccccc23)cc1	.	.	0	1	.	-5
Cc1ccc(-n2cc(-c3ccccc3)c3c(NN4CCOCC4)ncnc32)cc1	94*	-2	0	-14	1	-6
Cc1ccc(S(=O)(=O)NCC2CCC(C(=O)NCCCN3CCOCC3)CC2)cc1 (stereo not given)	-1	-3	0	-9	1	-5
Cc1cc(-c2nnc(CCC(=O)N3CCN(Cc4cccnc4)CC3)o2)c(C)o1	133*	2	0	-2	0	-3
O=C(NCCCc1ccccc1)OC1CCC12CCC(c1ccccc1)CC2 (stereo not given)	.	5	.	.	.	.
O=C(CN1CCOCC1)NCc1ccccc1	43*	2	0	8	.	4
Cc1ccc(-c2nn3c(C)nnc3s2)cc1NC(=O)c1ccc(-c2cccc(Cl)c2)o1	-111	-8	0	.	-2	.
Cc1ccc(C)c(S(=O)(=O)Nc2cc(SCC(=O)O)c(O)c3ccccc23)c1	7	.	8.5*	8	.	-2
CCOC(=O)c1sc(=NC(=O)c2ccc(Cl)s2)n(C)c1C	-5	4	0	13	1	12
O=C(Oc1ccccc1)c1cccc2cccnc12	99*	-1	0	-5	1	14
CCc1c(C)sc(NC(=O)OC)c1C(=O)N1CCCCC1	37*	2	0	9	1	0
CC(=O)N[C@@H](CCC(N)=O)C(=O)O	.	2	.	.	.	.
Nc1ccc2c(c1)OC1(CCCCC1)O2	45*	-2	0	.	0	.
Cc1ccc(NC(=O)CSc2nc3ccccc3nc2N2CCOCC2)cc1	.	3	0	-2	1	5
Cc1ccccc1C(=O)N(C)[C@H]1C[C@H]2c3[nH]c4c(-c5ccc6c(c5)OCO6)cccc4c3CCN2C[C@H]1[C@H](C)O	.	7	.	.	.	.
O=C(NCCc1c[nH]c2ccccc12)OCc1cn(Cc2cccc(F)c2)nn1	.	-8	.	.	.	.
Cc1ccc(-c2nc3cccnc3o2)cc1NC(=O)COc1ccc(Cl)cc1C	57*	12	0	4	3	1
Cn1nc(CC(=O)Nc2ccc(N3CCN(C(=O)OC(C)(C)C)CC3)cc2)c2ccccc2c1=O	31*	-4	4	4	0	-1
Cc1nn(-c2ccccc2)c2sc(C(=O)NC3CCCC3)cc12	.	-5	.	.	.	.
SMILES	p47phox inh	NR1D1 modulator	aDG glyco up	EBNA-1 inh	PG9 Ab binder	ZTA DNA inh
N#Cc1cc2c(nc1SCc1cccnc1)CCC2	-3	-1	0	3	-5	10
Cc1ccc(-n2c(O)c(C=NC3CCS(=O)(=O)C3)c3ccccc3c2=O)c(C)c1 (stereo not given)	-9	4	0	-1	0	2
COC(=O)C1CN(Cc2ccc(OC)cc2)CCS(=O)(=O)N1Cc1cn(Cc2ccc(OC)cc2)nn1 (stereo not given)	.	5	.	.	.	.
Cc1ccc(-n2c(SCC(=O)NCC3CCCO3)nc3n[nH]c(C)c3c2=N)cc1Cl (stereo not given)	-3	3	2	3	-2	-22
CCn1c2ccccc2c2cc(NC(=O)COC(=O)c3ccccc3O)ccc21	5	8	0	6	4	-6
C/C(=N/NC(=O)c1ccoc1C)c1cccs1	.	0	.	.	.	.
Cc1c(C(C)C)c(=O)n(-c2ccc(S(=O)(=O)NCc3ccccc3)cc2)n1C	3	0	8.4*	-1	-4	1
CCC1=NNc2cccc3c(OC)ccc1c23	138*	.	.	-6	.	19
CN(Cc1ccccc1)C(=O)OCc1cn(Cc2cc(F)ccc2F)nn1	.	2	.	.	.	.
COc1ccc(OCc2nc(N)nc(Nc3ccccc3OC)n2)cc1	99*	-3	0	-6	-2	4
CC(C)Oc1ccc(C(=O)Nc2ccc(N3CCCC3)cc2)cc1	34*	.	1	-14	.	-11
Cc1cc2n(n1)C(c1ccc3c(c1)OCO3)Nc1c(C)cccc1-2 (stereo not given)	-7	10	0	5	0	-4
C=C1CC[C@H](O)C/C1=C/C=C1\CCC[C@]2(C)C([C@H](C)/C=C/[C@H](C)C(C)C)CC[C@@H]12 (stereo not given in full)	.	-4	.	.	.	.
O=C(OC12CCCN(C1)/C(=C/c1cccc(Cl)c1)C2)c1ccc(F)cc1 (stereo not given)	.	3	.	.	.	.
CCN(CC(=O)Nc1ccccc1C(F)(F)F)C(=O)c1cc(-c2ccccc2)nn1-c1ccccc1	.	0	0	-2	2	6
Cn1c(=O)c2cc(NC(=O)Cc3cccnc3)ccc2n1-c1ccc2ccccc2c1	.	2	0	.	-1	.
CCc1nnc(NC(=O)CSc2nnc(Cc3cc(=O)[nH]c(=O)[nH]3)n2-c2ccc(OC)cc2)s1	4	-5	0	3	-1	-4
O=C(COC(=O)C1CCN(S(=O)(=O)c2cccs2)CC1)c1ccc2c(c1)OCCO2	-21	1	0	10	-2	1
O=C1/C(=C/c2cccnc2)CC/C1=C\c1cccnc1	-7	-1	0	-6	-3	-6
NC(=O)c1ccccc1NC(=O)Nc1cccc2ccccc12	-8	3	0	3	-1	18
Cc1cccc(NC(=O)Cn2c(O)c(N=NC(=O)c3ccccc3O)c3ccccc32)c1	33*	-13	0	14	-1	-13
NC1=NC(c2cccc(O)c2)n2c(nc3ccccc32)N1 (stereo not given)	-9	-2	0	3	3	0
CC12CCC(C(=O)N3CCN(Cc4ccccc4)CC3)(OC1=O)C2(C)C (stereo not given)	32*	2	0	10	-1	4
CCn1c2ccccc2c2cc(C3C(C#N)=C(N)Oc4n[nH]c(COC)c43)ccc21 (stereo not given)	-57	5	0	8	0	8

From PubChem BioAssay
